Anthrax LF inh2: inhibitors of Bacillus anthracis lethal factor protease; P15917; multiplex microsphere protease cleavage assay, LF; inhibition, % at 10 µM; 360,000 tested, 0.12% active; AID 588501; note: plate controls were buffer without enzyme for full effect and enzyme alone for no effect
Autofluor counter: flagged as autofluorescent in microsphere protease counterscreen; compound autofluorescence counterscreen, microsphere flow cytometry; stronger effect = higher value; fluorescence intensity (test concentration not listed); AID 624483; 360,000 tested, 3.1% active; in the data active = fluorescence intensity above about 16000; inconclusive = no clear call, values can overlap the other calls
BoNT A protease: blocks Botulinum neurotoxin A light chain protease | multiplex microsphere protease substrate cleavage, flow cytometry | inhibition, % at 10 µM | 360,000 tested, 0.17% active | AID 588499; note: plate controls were buffer without enzyme for full effect and enzyme alone for no effect
SSB-PriA inh: inhibitors of Klebsiella pneumoniae PriA binding to SSB C-terminal tail; AlphaScreen SSBct-PriA binding, biotinylated peptide; AID 1272365; inhibition, % at 33 µM; 430,000 tested, 0.6% active; in the data active = inhibition mostly above about 37%, no sharp cut-off; inactive = mostly below about 20%;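 note: plate controls were negative control peptide for no effect and reference peptide for full effect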
BoNT F protease: inhibitors of Botulinum neurotoxin F light chain protease. Multiplex microsphere protease cleavage assay, flow cytometry. inhibition, % at 10 µM. 360,000 tested, 0.22% active. AID 588497; in the data active = inhibition above about 35%, passing the limit was not always enough; inconclusive = no clear call, values can overlap the other calls; note: plate controls were buffer without enzyme for full effect and enzyme alone for no effect
* marks the source's active call; other numbers are inactive results; ? = inconclusive; . = no result given. Shown are actives, neighbours in structure and some others; about 3.1% of the full set was active somewhere. Cut-off read from the data, not from the text of the source, unless noted: active = inhibition above about 30%; inconclusive = no clear call, values can overlap the other calls; inactive = below that.

SMILES	Anthrax LF inh2	Autofluor counter	BoNT A protease	SSB-PriA inh	BoNT F protease
Cc1ccc(S(=O)(=O)CCc2nc3ccccc3s2)cc1	-2	4777	1	5	3
CN(C)c1ccc2nc3ccc(=[N+](C)C)cc-3sc2c1	7	2168	32*	1	-25
Cc1ccc(S(=O)(=O)NCCC(=O)NCc2cccnc2)cc1	-10	5368	1	-15	-2
CCOc1ccccc1C(=O)N(CN1CCCC1=O)c1ccc(C)cc1	.	.	.	-4	.
Cc1ccc(OCc2ccc(C(=O)Nc3c(C)nn(Cc4c(F)c(F)c(F)c(F)c4F)c3C)o2)c([N+](=O)[O-])c1	-1	23883*	0	8	-2
Cc1ccc(SCc2cc(=O)[nH]c(Nc3nc(C)c4cccc(C)c4n3)n2)cc1	-2	22617*	3	3	3
COc1ccc(NC(=O)CCC(=O)Nc2nnc(C(F)(F)F)s2)c(OC)c1	-10	18599*	1	-13	-2
COc1ccc(-c2nnnn2C)cc1S(=O)(=O)NCCc1ccccc1	2	19418*	?	-16	3
COc1ccc(OC)c(NC(=O)CSc2nnc(Cc3cccn3C)n2Cc2ccccc2)c1	.	.	.	39*	.
CC(C)Oc1ccc(C(=O)NCc2cccs2)cc1	0	23288*	?	-7	-2
COC(=O)C1=C(C)N(Cc2cccnc2)C(=O)C1	1	22058*	2	-15	6
Cc1ccccc1NC(=O)/C=C/c1cccc(C(F)(F)F)c1	4	9831	1	-8	1
CS(=O)(=O)N1CCN(C(=O)c2c(F)cccc2F)CC1	-1	23941*	-1	-7	-3
COc1ccc(C)c2sc(N(CCN(C)C)C(=O)CCOc3ccccc3)nc12	.	.	.	15	.
Cc1ccc(S(=O)(=O)N=C2NC(=O)/C(=C\c3cc(Br)cc(Br)c3O)S2)cc1	.	.	.	13	.
COc1ccc(C(=O)CSc2nnc(Cc3ccccc3)o2)cc1	-6	5554	0	-16	6
CCSc1nnc(NC(=O)c2cn(CC)cc3c(=O)n(-c4ccccc4)nc2-3)s1	.	.	.	5	.
CCN(CC)c1ccc(NC(=S)NC(=O)C2CCC2)cc1	-2	6073	1	55*	2
Cc1[nH]c2ccccc2c1C(=O)COC(=O)c1ccc([N+](=O)[O-])s1	-2	4540	0	45*	4
CCN(C(=O)Cc1cc(=O)oc2cc(C)ccc12)c1ccccc1	.	.	.	-7	.
CN(C)S(=O)(=O)c1ccc(C(=O)NCCNc2cc(-n3cccn3)ncn2)cc1	.	.	.	-1	.
O=C(O)c1ccc(NN=Cc2cc(Br)cs2)cc1	.	.	.	17	.
CCOc1nc(-c2ccc(OC)cc2)ccc1-c1noc(-c2ccncc2)n1	-2	23147*	?	-13	0
N#Cc1ccc(-c2ccc(F)cc2)nc1Oc1ccc(F)cc1	-3	21827*	2	-17	1
CCN(c1ccc(NS(=O)(=O)c2cc(Cl)ccc2Cl)cc1)C(C)C	-2	2417	0	40*	-11
SMILES	Anthrax LF inh2	Autofluor counter	BoNT A protease	SSB-PriA inh	BoNT F protease
NS(=O)(=O)c1ccc(CNc2nnnc3c2cnn3-c2ccccc2)cc1	.	.	.	-2	.
CC(=O)C(Sc1nn(C)c(=S)s1)C(=O)Nc1ccccc1 (stereo not given)	-3	23581*	0	-6	0
COc1cc(CNn2cnnc2)ccc1OCC(=O)NC1CCCCC1	-4	24056*	-2	-13	-2
CCCn1c(SCC(=O)c2cc(OC)ccc2OC)nc2c1c(=O)n(C)c(=O)n2C	-1	21330*	-2	-22	-2
COc1cc(NC(=O)NCC(c2ccsc2)N2CCN(C)CC2)cc(OC)c1OC (stereo not given)	.	.	.	0	.
O=c1ccccn1Cc1c(Cl)cccc1Cl	-1	23028*	?	-16	4
COC(=O)N1CCC(CNC(=O)CSc2ccc(F)cc2)CC1	.	.	.	-8	.
Cc1c(Cl)cccc1NC(=O)Cn1cccc1	-3	23242*	1	-2	-3
CCOC(=O)n1c(=O)oc2cc(S(=O)(=O)N3CCCCC3)ccc21	0	23136*	0	-26	1
COc1ccc2c(c1)CCc1c(C(=O)NCCCn3ccnc3)noc1-2	-2	22596*	1	11	0
COc1cccc2sc(NCc3cccnc3)nc12	.	.	.	25	.
CCCN1CCCc2cc(CCNS(=O)(=O)c3ccc(OCC)c(F)c3)ccc21	.	.	.	39*	.
OCc1cc(Br)ccc1OCc1nc2ccccc2s1	-9	3665	-3	-24	-22
CS(=O)(=O)Nc1ccc(C(=O)NC2CCCC2)cc1	-2	20262*	0	-18	-1
CC(C)S(=O)(=O)c1ccc(CC(=O)Nc2ccccc2Cc2nc(C3CC3)no2)cc1	.	.	.	-1	.
Cc1onc(-c2ccccc2Cl)c1C(=O)N1CCC[C@H](Cc2nc(C3CC3)no2)C1	.	.	.	-11	.
Cc1cccc(C(=O)Nc2nc(-c3ccccn3)cs2)c1[N+](=O)[O-]	.	.	.	97*	.
CN(C)CCCNCCCNC(=O)/C(=N\O)c1ccccn1	0	22814*	?	.	-3
O=C(Nc1ccccc1Cc1nc(-c2ccco2)no1)C1CC=CCC1 (stereo not given)	.	.	.	-12	.
Cn1nc(C2CC2)cc1N1CCN(C(=O)c2nc3ccccc3s2)CC1	.	.	.	-10	.
O=C(COc1ccccc1)N1CCC(CNC(=O)N2CCNC2=O)CC1	.	.	.	-13	.
CC(=O)c1ccc(NC(=O)CN2C(=O)COc3ccccc32)cc1	.	.	.	56*	.
Cc1cccc(NC(=S)N2N=CCC2c2ccccc2)c1 (stereo not given)	-1	17190*	-2	-13	-5
CC(C)(C)OC(=O)NCCc1nnc(SCc2ccccc2)o1	.	.	.	-4	.
Cc1nn(Cc2ccc(F)cc2)c(C)c1NC(=O)c1cc(-c2ccc3c(c2)OCO3)on1	-5	11194	-1	5	-4
SMILES	Anthrax LF inh2	Autofluor counter	BoNT A protease	SSB-PriA inh	BoNT F protease
CCC(c1nnnn1CCOC)N(Cc1cc2cc(C)c(C)cc2[nH]c1=O)CC1CCCO1 (stereo not given)	-2	15328	3	-8	-2
O=S(=O)(c1ccc2c(c1)OCCO2)N1CC(c2nc(-c3cnccn3)no2)C1	.	.	.	9	.
Cc1cc(C(=O)CCl)c(C)n1CCc1ccc(F)cc1	-1	4011	1	7	-8
CCn1c(=S)[nH]c2cc(C(=O)OC)ccc2c1=O	3	6493	0	-15	-2
CCOc1ccc(OCCCC(=O)O)cc1	-2	20482*	0	-7	-1
CC(C)(C)c1ccc(C(=O)Nc2c3c(nn2C(C)(C)C)CS(=O)(=O)C3)cc1	-6	?	4	-8	-8
C#CCOCCOCCOCCNc1nc(N2CCN(C(=O)[C@H](Cc3cc4ccccc4[nH]3)n3cc([C@@H](N)Cc4ccc(O)cc4)nn3)CC2)nc(N2CCN(C(=O)[C@H](Cc3cc4ccccc4[nH]3)n3cc([C@@H](N)CC(C)C)nn3)CC2)n1	.	.	.	22	.
CC(=NNC(=O)COc1cccc(C)c1)c1ccc2ccccc2c1O	.	.	.	-4	.
CCCn1cc(C(=O)N2CCN(c3ccccc3OC)CC2)c2nn(-c3ccccc3)c(=O)c-2c1	.	.	.	-3	.
COc1ccc(-n2c(SCC(=O)Nc3ccc(C(=O)O)cc3)nnc2-c2cccs2)cc1	4	4464	0	14	5
O=C(NCCOc1ccc2nnc(-c3cccc(F)c3)n2n1)c1ccc2c(c1)OCO2	.	.	.	-17	.
Cc1cc(NC(=O)COC(=O)c2c(C)nn(Cc3ccccc3)c2C)no1	0	3448	0	-18	-2

Bioassay records from PubChem.
